Source: ChEMBL document CHEMBL3988442, “University of Dundee, Small-Polar-MMV Screening Library” (2021)
Out of some 66,000 compounds screened, about 960 (1.5%) showed an effect of 50% or more. This excerpt belongs to a sample that is enriched for strong results.

System: Trypanosoma brucei
Assay: Trypanosoma brucei 72 hour study
Type: functional, organism-based
Set-up: scale not given: in the data most compounds retested in dose-response had high values

## Cc1cc(CN2CCN(C(=O)NC(C)Cn3ccnc3)CC2)on1 (stereo not given)
30.3 µM, […]
  Percent Effect: -36.86%

## O=C(N1CCOCC1)[C@@]12CCO[C@@H]1CCN(C1CCCCC1)C2.O=C(O)C(F)(F)F
30 µM, 30.03 µM
  Percent Effect: -10.39%

## O=C(N1CCCO1)[C@@]12CCO[C@@H]1CCN(C1CCCCC1)C2.O=C(O)C(F)(F)F
30 µM, 30.03 µM
  Percent Effect: 51.2%

## O=C(N1CCOCC1)[C@@]12CCO[C@@H]1CCN(C1CCC1)C2.O=C(O)C(F)(F)F
30 µM, 30.03 µM
  Percent Effect: -13.96%

## Cc1nnn2c1COC(CNCc1nccs1)C2.O=C(O)C(F)(F)F (stereo not given)
30 µM, 30.03 µM
  Percent Effect: 2.897%

## Cc1cnn(CCNCC(O)COc2cc(Cl)ccc2Cl)c1 (stereo not given)
10 µM
  Percent Effect: 13.76%

## CC(C)NC(=O)C1(Cc2ccccc2-c2cccs2)CCNC1 (stereo not given)
30.3 µM, […]
  Percent Effect: 100.3%

## Cc1ccc(-c2ccccc2CC2(C(=O)NC(C)C)CCCNC2)cc1 (stereo not given)
30.3 µM, […]
  Percent Effect: 73.8%

## Cl.O=C(O)C1(Cc2cccc(-c3cccs3)c2)CCCNC1 (stereo not given)
30.3 µM, […]
  Percent Effect: -23.63%

## CC(C)CNC(=O)C1(Cc2ccccc2-c2ccccc2)CCNC1 (stereo not given)
30.3 µM, […]
  Percent Effect: -113.5%

## O=C(NC1CC1)C1(Cc2ccccc2-c2ccncc2)CCOCC1
30.3 µM, […]
  Percent Effect: -2.257%

## Cl.O=C(N1CCCC1)C1(Cc2ccc(-c3cccs3)cc2)CCNC1 (stereo not given)
30.3 µM, […]
  Percent Effect: 100.9%

## CC(C)NC(=O)C1(Cc2ccccc2-c2cncnc2)CCCNC1 (stereo not given)
30.3 µM, […]
  Percent Effect: -17.52%

## NC(=O)C1(Cc2ccccc2-c2cncnc2)CCCNC1 (stereo not given)
30.3 µM, […]
  Percent Effect: -3.769%

## O=C(NCCO)C1(Cc2ccccc2-c2ccncc2)CCOCC1
30.3 µM, […]
  Percent Effect: -12.36%

## CC(C)CNC(=O)C1(Cc2ccccc2-c2cccs2)CCNC1 (stereo not given)
30.3 µM, […]
  Percent Effect: 100.9%

## Cl.O=C(O)C1(Cc2ccc(-c3cccs3)cc2)CCNC1 (stereo not given)
30.3 µM, […]
  Percent Effect: 15.36%

## CC(C)NC(=O)C1(Cc2ccccc2-c2ccccc2)CCCNC1 (stereo not given)
30.3 µM, […]
  Percent Effect: -11.23%

## COc1ccccc1CN(C)C(=O)CN1CC(n2nc(C)cc2C)C1
30 µM, 30.03 µM
  Percent Effect: 35.21%

## CCC(NC(=O)C1CCN(S(C)(=O)=O)CC1)c1ccc(OC)cc1 (stereo not given)
30 µM, 30.03 µM
  Percent Effect: -21.57%

## Cl.O=C(NCc1ccccc1F)C1=NOC2(CCNC2)C1 (stereo not given)
30 µM, 30.03 µM
  Percent Effect: 32.02%

## O=C(O)C(F)(F)F.O=C(O)C(F)(F)F.c1cncc(OCC2CN(Cc3nccs3)Cc3nccn3C2)c1 (stereo not given)
30.3 µM, […]
  Percent Effect: -9.916%

## CNC(=O)CN1CC[C@H]2CN(C(=O)c3ccoc3)C[C@H]2C1.O=C(O)C(F)(F)F
30.3 µM, […]
  Percent Effect: -45.09%

## CC(C)(C)C1CC(=O)Nc2c1cnn2Cc1ccco1 (stereo not given)
30 µM, 30.03 µM
  Percent Effect: 53.72%

## Cc1ccc(N2CCC(c3[nH]ncc3Cc3ccccc3)CC2)nn1
30 µM, 30.03 µM
  Percent Effect: 58.22%

## O=C(COCc1ccccc1Cl)N1CCN(c2ccc(Br)cn2)CC1
30.3 µM, […]
  Percent Effect: 6.228%

## CC(C)n1ccnc1C1CCCN(c2ccccn2)C1 (stereo not given)
30 µM, 30.03 µM
  Percent Effect: 54.17%

## COCCN1C[C@H](OCc2csc(C)n2)[C@H]2COC[C@H]21.O=C(O)C(F)(F)F.O=C(O)C(F)(F)F
30 µM, 30.03 µM
  Percent Effect: -14.33%

## Fc1cccc(N2CCCC3(C2)CN(c2ncccn2)CCO3)c1.O=C(O)C(F)(F)F.O=C(O)C(F)(F)F (stereo not given)
30 µM, 30.03 µM
  Percent Effect: -26.54%

## CS(=O)(=O)N1C[C@H]2CCC[C@@]2(COc2ccccn2)C1.O=C(O)C(F)(F)F
30 µM, 30.03 µM
  Percent Effect: -36.44%

## COC1COC2(CCN(Cc3ccccc3C)CC2)C1.O=C(O)C(F)(F)F (stereo not given)
30 µM, 30.03 µM
  Percent Effect: -3.278%

## CCCn1cc(-c2cc(-c3cnc(OC)nc3)c(C#N)c(N)n2)c(C)n1
30 µM, 30.03 µM
  Percent Effect: 73.84%

## Cc1c(CN2CC[C@@H](N3CCC(O)CC3)[C@H](O)C2)[nH]c2ccc(Cl)cc12
30 µM, 30.03 µM
  Percent Effect: -14.51%

## O=C(Cc1ccccn1)N1CCC2(CC1)CC(Oc1ccccn1)CO2.O=C(O)C(F)(F)F.O=C(O)C(F)(F)F (stereo not given)
30 µM, 30.03 µM
  Percent Effect: 23.31%

## CC(C)Cc1noc(CN2CCOCC2C)n1 (stereo not given)
30 µM, 30.03 µM
  Percent Effect: -14.5%

## Cl.Cn1ccnc1CNC(=O)c1cncc(C2CCNCC2)n1
30.3 µM, […]
  Percent Effect: -8.849%

## CN(C)CCN1C2(CCN(Cc3nccs3)C2)c2ccccc2S1(=O)=O.O=C(O)C(F)(F)F.O=C(O)C(F)(F)F (stereo not given)
30.3 µM, […]
  Percent Effect: -461.1%

## CCn1cc(-c2cc(-c3cc(CC(=O)O)cs3)nc(N)c2C#N)c(C)n1
30 µM, 30.03 µM
  Percent Effect: -31.42%

## CC(=O)Nc1nc(C(=O)NCCOc2ccccc2F)cs1
30.3 µM, […]
  Percent Effect: -41.52%

## Cc1nc(Nc2ncccn2)cc(C2CCCN2CC(C)C)n1 (stereo not given)
30 µM, 30.03 µM
  Percent Effect: -16.62%

## COc1cc(NC(=O)c2ccc(CN3CC[C@H](O)C3)cc2)cc(OC)c1
30.3 µM, […]
  Percent Effect: 58.59%

## CCC(O)CN1CCN(C(=O)c2cnn(-c3ccccc3F)c2)CC1 (stereo not given)
30 µM, 30.03 µM
  Percent Effect: 22.96%

## CCOc1ncccc1CNC(=O)NC1CCOc2ccccc21 (stereo not given)
30.3 µM, […]
  Percent Effect: -12.87%

## CN(C)C(=O)CN1C(=O)C[C@@H]2[C@@H]1CCN2Cc1cccc(C#N)c1.O=C(O)C(F)(F)F
30.3 µM, […]
  Percent Effect: -180.8%

## Cc1nc(C)n(CC2CCCN(Cc3nnc(C(C)(C)C)o3)C2)n1 (stereo not given)
30 µM, 30.03 µM
  Percent Effect: 14.46%

## COc1cccc(-c2cnc(C3CCNCC3)cn2)c1
30.3 µM, […]
  Percent Effect: -29.22%

## O=C(CC1CC1)NCc1cn2c(n1)CN(CC1CC1)CC2.O=C(O)C(F)(F)F
30 µM, 30.03 µM
  Percent Effect: 14.47%

## CO[C@@H]1CCN(c2nnc(C)s2)C[C@@H]1Cc1ccccc1.O=C(O)C(F)(F)F
30.3 µM, […]
  Percent Effect: -5.303%

## COc1cccc(N2CCN(CC(O)c3cc(C)ccc3C)CC2)c1 (stereo not given)
30 µM, 30.03 µM
  Percent Effect: -36.53%

## Cc1ccc(S(C)(=O)=O)cc1C(=O)NS(C)(=O)=O
30.3 µM, […]
  Percent Effect: 76.39%

## Cc1ccc(S(=O)(=O)NC(=O)c2cc(S(C)(=O)=O)ccc2C)s1
30.3 µM, […]
  Percent Effect: 94.94%

## Cc1ccc(S(C)(=O)=O)cc1C(=O)NS(=O)(=O)c1ccc(Cl)cc1
30.3 µM, […]
  Percent Effect: -20.93%

## Cc1ccc(C(=O)NS(C)(=O)=O)cc1S(C)(=O)=O
30 µM, 30.03 µM
  Percent Effect: 7.017%

## Cc1ccc(S(=O)(=O)Nc2ccc(C)c(C(=O)O)c2)s1
30 µM, 30.03 µM
  Percent Effect: -9.875%

## Cc1ccc(S(C)(=O)=O)cc1C(=O)NS(=O)(=O)c1cccs1
30.3 µM, […]
  Percent Effect: -1.699%

## Cc1ccc(F)cc1S(=O)(=O)Nc1ccc2c(C(=O)O)c[nH]c2c1
10 µM
  Percent Effect: -37.32%

## Clc1ccccc1-c1cc(CNc2ncnc3c2CCNCC3)no1
30 µM, 30.03 µM
  Percent Effect: -18.38%

## O=C(CCNC(=O)c1cnccn1)Nc1ncc[nH]1
30 µM, 30.03 µM
  Percent Effect: -39.01%

## O=C(Nc1cccc2c1CCCC2)c1cccnc1N1CCCNCC1
30.3 µM, […]
  Percent Effect: -17.09%
10 mM, 10 mM as filed; unlikely as a test dose
  Percent Effect: -111.4%

## CS(=O)(=O)NC[C@]12COC[C@H]1CN(C(=O)C1CCSCC1)C2
30.3 µM, […]
  Percent Effect: -61.89%

## CNC(=O)c1cn[nH]c1C1CCN(Cc2ccccc2OC)C1 (stereo not given)
30.3 µM, […]
  Percent Effect: 0.9318%

## CC(C)c1ccc(CC(=O)N2CCCC3(CN(C)C(=O)O3)C2)cc1 (stereo not given)
30.3 µM, […]
  Percent Effect: -36.52%

## CC(C)c1nnc(CN2CCCC3(CC2)CN(C)C(=O)O3)o1 (stereo not given)
30 µM, 30.03 µM
  Percent Effect: -4.839%

## CC(C)c1ccc(CN2CCCC3(CC2)CN(C)C(=O)O3)cc1 (stereo not given)
30.3 µM, […]
  Percent Effect: 97.32%
